Compounds with a hit are over-represented: about 7.6% of the library has one in this group of screens.
RORg inh: blocks mouse ROR gamma transcriptional activity | P51450 | Drosophila S2 Gal4-RORgamma UAS-luciferase reporter, 20 h | Potency, µM (titrated, usually from 53.6 µM), for the others: at the top dose activity change, negative = inhibition, usual class: inhibitors | 5.4% of 310,000 active; further: potency means the concentration at half of the fitted maximal effect; on the % scale 0 is the no-effect control and ±100 the full control effect; nearly all actives have a fitted effect of over 60% in size
Target sequence (P51450 whole entry, looked up, the tested form may be a part): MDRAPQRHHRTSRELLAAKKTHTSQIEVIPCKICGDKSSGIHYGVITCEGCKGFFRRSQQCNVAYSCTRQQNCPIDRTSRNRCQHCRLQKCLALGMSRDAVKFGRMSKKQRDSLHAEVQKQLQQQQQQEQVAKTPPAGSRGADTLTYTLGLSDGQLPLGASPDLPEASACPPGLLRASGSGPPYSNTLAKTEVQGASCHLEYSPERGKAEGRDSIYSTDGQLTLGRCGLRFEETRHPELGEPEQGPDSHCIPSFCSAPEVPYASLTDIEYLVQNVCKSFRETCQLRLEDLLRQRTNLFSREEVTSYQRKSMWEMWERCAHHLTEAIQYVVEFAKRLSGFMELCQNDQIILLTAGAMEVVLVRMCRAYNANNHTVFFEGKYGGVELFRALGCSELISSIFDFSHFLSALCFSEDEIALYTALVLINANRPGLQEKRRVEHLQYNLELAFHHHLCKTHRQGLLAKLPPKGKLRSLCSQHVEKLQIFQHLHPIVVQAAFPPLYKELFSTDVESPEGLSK
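Schneider cells (Drosophila), stable Gal4 DBD–ROR gamma + UAS-luc; 1 hr cmpd preincubation; Cu2+ induction 700 uM final; 20 hr ambient; luminescence.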
BRCA1 expr act: BRCA1 expression activation. MCF7-BRCA1-FFLuc reporter, luminescence, 48 h; response scale: scaled: vehicle 0%, 10 µM genistein 100%. Potency, µM (series often up to 46.1 µM), for inactives: at the top dose activation, actives largely listed as activators. 1.1% of 380,000 active; further: potency means the concentration at half of the fitted maximal effect; nearly all actives have a fitted effect of over 80% in size
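MCF7-BRCA1-FFLuc cells, 2000/well in phenol-red-free MEM, attached 2 h then treated 48 h at 37 C. Luciferase luminescence read 15 min after reagent; normalized to genistein maximum activation (10microM) and DMSO, concentration-response fitted.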
p53 reactivator: re-activators of mutant p53. H1299 p53-A138V BP100-luciferase reporter, luminescence, 24 h. Potency, µM (top dose mostly 92.2 µM), for the others: top-dose activity change, positive = activation, actives largely listed as activators. 0.063% of 320,000 active. AID 504706; further: potency means the concentration at half of the fitted maximal effect; % of control where 0% means no effect; nearly all actives have a fitted effect of over 45% in size
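H1299 (p53-null), stable ts p53-A138V + BP100-Luc; 1000 cells/well, Opti-MEM/10% FBS; cpd 4 pt, 1:5; 24 h, 37 deg C, 5% CO2; detection reagent 10 min RT; luminescence.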
ELG1 DNA repair: ELG1-dependent DNA repair inhibition. HEK293T ELG1-luciferase reporter, luminescence, 16 h; DNA damage induced by 5-fluorouridine. Potency, µM (titrated, usually from 46.1 µM), for the others: at the top dose activity change, negative = inhibition, usual class: inhibitors. 2.3% of 330,000 active; further: potency means the concentration at half of the fitted maximal effect; on the % scale 0 is the no-effect control and ±100 the full control effect; nearly all actives have a fitted effect of over 55% in size
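Luminescence from the luciferase reporter, measured 30 min after ONE-Glo reagent at room temperature, was the read-out. Beforehand, 2,000 cells per well were exposed for 16 hr at 37 °C to 5-fluorouridine together with compound or vehicle.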
Gal4-VP16 FLuc: counter-screen for ROR gamma inhibitors: Gal4-VP16 reporter. Drosophila S2 Gal4-VP16 UAS-luciferase, luminescence, 20 h. Potency, µM (doses to about 53.6 µM), for the others: at the top dose activity, negative = inhibition, actives largely listed as inhibitors. 3.5% of 310,000 active. AID 2546;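 further: Gal4-VP16 expression switched on by copper sulfate through the metallothionein promoter; potency means the concentration at half of the fitted maximal effect; on the % scale 0 is the no-effect control and ±100 the full control effect; nearly all actives have a fitted effect of over 50% in size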
Giardia killer: kills Giardia lamblia. AID 540267. Giardia lamblia trophozoite viability. activity change, % at 7.66 µM, hits read low. 0.15% of 340,000 active; in the data active means activity change below about -80%; inconclusive means between about -30% and that limit;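 further: parasites exposed to compound for two days anaerobically before the ATP read; on the % scale 0 is the no-effect control and ±100 the full control effect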
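ATP-content bioluminescence gauges trophozoite survival. Cells (100/well) receive compound and incubate anaerobically for 48 hrs at 37 deg C; detection reagent follows for 15-30 min at room temperature.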
Starred values were filed as active, the others as inactive. Unless noted, the call rests on the fitted dose curve; in most records, active means well fitted curve in the direction sought with a large enough effect; inconclusive means small, poorly fitted or top-dose-only effect, or another doubt; inactive means no such curve, though single readings can be large; an effect the other way counts as inactive or inconclusive.

Screening Cc1nc(S(=O)(=O)N2CCN(c3ccccc3F)CC2)cn1C returned BRCA1 expr act -8%.
For COc1ccc(OCCC(=O)OCC(=O)NC(=O)NC(C)(C)C)cc1 the results were RORg inh -19%, BRCA1 expr act 3%, p53 reactivator -1%, ELG1 DNA repair inconclusive, Gal4-VP16 FLuc 2% and Giardia killer 21.
Cc1ccc(C(=O)Nc2cnc3sc(C)nn3c2=O)cc1 was read as RORg inh 3%, BRCA1 expr act -35%, p53 reactivator inconclusive, ELG1 DNA repair inconclusive, Gal4-VP16 FLuc 6% and Giardia killer 3.
`CN(CCc1ccccc1)C(=O)c1cc(COc2cccc(C(F)(F)F)c2)on1` gave RORg inh 1%, BRCA1 expr act 19%, p53 reactivator 8%, ELG1 DNA repair 15%, Gal4-VP16 FLuc inconclusive and Giardia killer -12.
Screening O=C(NNC(=O)c1cccs1)c1cccc(F)c1 returned RORg inh 12%, BRCA1 expr act 74%, p53 reactivator 10%, ELG1 DNA repair inconclusive, Gal4-VP16 FLuc 5% and Giardia killer 13.
CCn1c(COc2ccccc2C)nnc1SCC(=O)CC(=O)Nc1ccccc1 was read as RORg inh 7.1µM*, BRCA1 expr act -38%, p53 reactivator 2%, ELG1 DNA repair -11%, Gal4-VP16 FLuc inconclusive and Giardia killer 6.
Screening COCC(=O)N1CCC(Oc2ccc(C(=O)NC3Cc4ccccc4C3)cc2)CC1 returned RORg inh 0%, BRCA1 expr act -35%, p53 reactivator -9%, ELG1 DNA repair 0%, Gal4-VP16 FLuc 2% and Giardia killer 8.
For CCc1ccc(CN(C(=O)c2cccs2)C2CCS(=O)(=O)C2)cc1 (configuration not stated) the results were RORg inh 8%, BRCA1 expr act -2%, p53 reactivator -2%, ELG1 DNA repair -4%, Gal4-VP16 FLuc -6% and Giardia killer -7.
For Clc1ccc(/C=N/Nc2nnc(-c3ncc[nH]3)c3ccccc23)cc1 the results were RORg inh 1.3µM*, BRCA1 expr act -25%, p53 reactivator 8%, ELG1 DNA repair 0%, Gal4-VP16 FLuc 3.2µM* and Giardia killer -26.
Cc1cccc(NC(=S)Nc2cccc3ccccc23)c1 was read as RORg inh 7.1µM*, BRCA1 expr act -45%, p53 reactivator 7%, ELG1 DNA repair 1%, Gal4-VP16 FLuc 8.9µM* and Giardia killer -9.
For S=C(NN=Cc1ccc2c(c1)OCO2)NN=Cc1ccc2c(c1)OCO2 the results were BRCA1 expr act 3% and Giardia killer -2.
`COc1ccc(/C=N/NC(=O)c2cc(C(C)(C)C)[nH]n2)cc1COc1ccc(F)cc1F` gave RORg inh 17%, BRCA1 expr act -50%, p53 reactivator -8%, ELG1 DNA repair 16µM*, Gal4-VP16 FLuc 1% and Giardia killer -1.
`O=[N+]([O-])c1ccc(-c2cn3c(n2)SCC3)cc1` gave BRCA1 expr act 8.9µM* and Giardia killer 18.
`CCOC(=O)c1c(NC(=O)COC(=O)c2cccnc2OCC)sc(C(=O)N(CC)CC)c1C` gave BRCA1 expr act -23%, p53 reactivator -3%, ELG1 DNA repair 7.3µM* and Giardia killer 17.
O=C(N[C@@H](Cc1ccccc1)C(=O)OCc1ccccc1)c1nc[nH]c1C(=O)NC(c1ccccc1)c1ccccc1 was read as RORg inh 3.5µM*, BRCA1 expr act -37%, p53 reactivator 0%, ELG1 DNA repair -1%, Gal4-VP16 FLuc 5.6µM* and Giardia killer 9.
Cc1ccc(S(=O)(=O)N2CCN(C(=O)COC(=O)/C=C/c3ccc(Cl)cc3)CC2)c(C)c1 was read as BRCA1 expr act -14% and Giardia killer -8.
For O=C1/C(=C/c2ccncc2)CCC/C1=C\c1ccncc1 the results were RORg inh 6.3µM*, BRCA1 expr act -98%, p53 reactivator -9%, ELG1 DNA repair inconclusive, Gal4-VP16 FLuc 5µM* and Giardia killer inconclusive.
For Cc1noc(NS(=O)(=O)c2ccc(NC(=O)c3cnc4n(c3=O)CCS4)cc2)c1C the results were RORg inh -16%, BRCA1 expr act -3%, p53 reactivator 11%, ELG1 DNA repair -3%, Gal4-VP16 FLuc 26% and Giardia killer 16.
For CCCN=Cc1c(CCC)[nH]n(-c2nc3ccccc3s2)c1=O the results were RORg inh 2.8µM*, BRCA1 expr act 41%, p53 reactivator -1%, ELG1 DNA repair -14%, Gal4-VP16 FLuc inconclusive and Giardia killer 30.
O=C1N/C(=N/NC(=O)c2cccc3ccccc23)S/C1=C\c1ccccc1OCc1ccccc1 was read as RORg inh 0.63µM*, BRCA1 expr act -20%, p53 reactivator -2%, ELG1 DNA repair inconclusive, Gal4-VP16 FLuc inconclusive and Giardia killer 4.
For C=CCN1C(=O)C(=O)N(CC(=O)c2ccc3c(c2)CCCC3)C1=O the results were BRCA1 expr act 41%, p53 reactivator inconclusive, ELG1 DNA repair inconclusive and Giardia killer 7.
For CCN1C(=O)[C@H]2[C@@H](c3ccccc3)N[C@]3(CCCN(Cc4ccccc4)C3=O)[C@H]2C1=O the results were BRCA1 expr act 2%.
Screening CC(=O)Nc1cccc(NC(=O)c2ccc3[nH]c(C)c(C)c3c2)c1 returned RORg inh 20%, BRCA1 expr act 10µM*, p53 reactivator 13%, ELG1 DNA repair inconclusive, Gal4-VP16 FLuc -10% and Giardia killer 6.
`CC(C)(C)c1ccc(CSc2nc(N)cc(=O)[nH]2)cc1` gave RORg inh -45%, BRCA1 expr act 8%, p53 reactivator 2%, ELG1 DNA repair inconclusive, Gal4-VP16 FLuc 7.9µM* and Giardia killer 25.
`O=C(NC(=S)Nc1ccc2ncccc2c1)c1ccccc1` gave RORg inh inconclusive, BRCA1 expr act inconclusive, p53 reactivator 5%, ELG1 DNA repair inconclusive, Gal4-VP16 FLuc -21% and Giardia killer 0.
Cc1ccc(C(=O)COC(=O)c2cnccn2)cc1C was read as RORg inh 15%, p53 reactivator -8%, ELG1 DNA repair 7% and Gal4-VP16 FLuc -6%.
For CC1=CC(=O)O[C@@H]1[C@@]1(C)C[C@H]2OC(=O)C[C@H]3[C@@H](C)C(=O)C(O)=C1[C@@]23CO the results were BRCA1 expr act 8%, p53 reactivator -19%, ELG1 DNA repair 18µM* and Giardia killer -2.
